# Assay results as given in ChEMBL document CHEMBL3433997, “St. Jude Leishmania screening dataset” (2016).
# Biological target: Solute carrier family 2, facilitated glucose transporter member 1 (Homo sapiens) (UniProt P11166)
# Assay: ST_JUDE_LEISH: Cytotoxicity at 2uM final concentration against transgenic Leishmania Mexicana promastigotes LmGLUT1 that are glucose transport deficient and complemented with the human glucose transporter GLUT1. Activity is measured by DNA content using SYBR green in vitro
# Format: functional
# Sequence of Solute carrier family 2, facilitated glucose transporter member 1 (Homo sapiens) (P11166 whole entry): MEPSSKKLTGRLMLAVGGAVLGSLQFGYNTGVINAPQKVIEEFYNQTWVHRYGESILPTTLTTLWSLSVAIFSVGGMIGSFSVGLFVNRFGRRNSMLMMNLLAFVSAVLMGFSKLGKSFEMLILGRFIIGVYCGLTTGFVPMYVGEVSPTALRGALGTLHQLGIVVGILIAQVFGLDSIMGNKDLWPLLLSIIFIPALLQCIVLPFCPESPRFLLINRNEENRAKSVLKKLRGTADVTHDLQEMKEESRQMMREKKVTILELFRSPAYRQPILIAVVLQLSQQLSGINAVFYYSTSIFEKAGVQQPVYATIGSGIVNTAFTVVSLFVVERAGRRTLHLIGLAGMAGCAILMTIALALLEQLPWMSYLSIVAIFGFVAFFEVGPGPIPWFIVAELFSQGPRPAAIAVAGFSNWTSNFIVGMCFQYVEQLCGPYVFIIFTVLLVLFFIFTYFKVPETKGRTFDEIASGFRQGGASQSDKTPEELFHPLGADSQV
row,SMILES,inhibition
1,O=C(Nc1ccc2c(c1)OCO2)NC1CCN(c2ccnc(NCc3ccc(F)cc3)n2)CC1,2.05%
2,COc1ccccc1CCNc1nc(C)cc(N[C@@H](Cc2ccccc2)C(=O)NCc2cccs2)n1,2.42%
3,O=C(NCCCCCN1CCCN(C(=O)Nc2ccc(Cl)c(C(F)(F)F)c2)CC1)C1CC1c1ccc(Cl)c(Cl)c1 (stereo unspecified),2.42%
4,O=C(/C=C/c1ccc(Cl)c(Cl)c1)N1CCC(CCN2CCC(c3c[nH]c4ccccc34)CC2)CC1,-0.41%
5,O=C(/C=C/c1c[nH]c2ccccc12)NCCCCCN1CCC(c2c[nH]c3ccccc23)CC1,3%
6,Cc1cc(NC(=O)Nc2ccc(C#N)cc2)c2ccccc2n1,1.79%
7,COc1cc(C(=O)NC2CCN(Cc3ccccc3)CC2)ccc1-c1nc2cc(Cl)c(Cl)cc2[nH]1,0.11%
8,CN1CCC(NCc2ccc(-c3cccc(-c4nc5ccccc5[nH]4)c3)cc2)CC1,1.67%
9,CCCCCCNC(=O)C1Cc2c([nH]c3ccc(Br)cc23)C2(CCN(Cc3ccccc3)CC2)N1 (stereo unspecified),45.6%
10,CCc1ccccc1OCCCON1C(=N)N=C(N)NC1(C)C,28.6%
11,CC(C)(C)c1ccc(-c2nnc(N)nc2N)cc1,1.1%
12,NC1=NC(c2ccccc2)N(c2ccccc2)C(N)=N1 (stereo unspecified),1.99%
13,Oc1cccc(-c2nc(-c3cccc(I)c3)c(-c3ccc(-c4nc(-c5cccc(O)c5)[nH]c4-c4cccc(I)c4)cc3)[nH]2)c1,4.52%
14,Cc1cc(N2CCC(C)CC2)nc2cc(O)ccc12,1%
15,CC(C)C(C(=O)n1ncc2c3c(N)nc(N)nc3ccc21)C(C)C,87.4%
16,COc1cccc2c(NCc3ccccc3)nc(NCCCN3CCCCC3C)nc12 (stereo unspecified),67.7%
